The text below walks through data of the supplement of paper PMC11417369.

± gives the standard deviation of the averaged measurements. The full ranking holds about 25,000 sequences; the median of “ln(normalized median fluorescence intensity)” is about 10, and the highest 2% start at about 12. Shown is part of a subset that was picked to be rich in the highest values.

The subject of this experiment is PfAP2-G AP2 domain (GST-tagged). The experiment in a line: gcPBM binding intensity (ln(normalized median fluorescence intensity)); higher = stronger DNA binding. An outline of the steps:
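The highest Masliner-normalised natural-log median intensity across replicate spots of either probe orientation is reported as binding intensity. GST-tagged P. falciparum DNA-binding domains expressed in E. coli were applied for 1 h to an Agilent 4 × 180k array of primer-extended double-stranded 36-bp intergenic genomic probes plus negative controls, and bound protein was detected with Alexa488 anti-GST antibody and scanned at 488 nm.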
Take “TATATTATTATGCATAGTACGTACTGTGATAAGAAT [XGTACX_site2956]”: the “gcPBM binding intensity (ln)” value was 11.4 ± 0.8.
As for “TTGGTGGATAAATTTACACACAATAATTTTCGTTCA [CACACA_site467]”, the “gcPBM binding intensity (ln)” value turned out to be 10 ± 0.14.
On to “AAACCAAAAATAACACGTACAAAAATAAAAAGTATA [XGTACX_site4261]”, for which the “gcPBM binding intensity (ln)” value stood at 11.2 ± 0.74.
For the sequence “ATATATATTTTTATAACACACAATGATGTACATTAC [CACACA_site1076]”, the “gcPBM binding intensity (ln)” value came to 11.3 ± 0.84.
Under “ATTTAAATACAAAATTGTACTTTTCTATATTTAACA [XGTACX_site6146]” stands 11.3 ± 0.64; under “AGATAAAAAAAGTACACACACACATATATATATATA [CACACA_site3072]”, 11.6 ± 0.93.
Under “ATTTATATATTTATACGTACTTATATATTGTTACAT [XGTACX_site6254]” stands 11.2 ± 0.73; under “AATGTGCCCACGCGTACACACAAAAAAAGAAAAAAA [CACACA_site2003]”, 11.7 ± 1.1; under “ATATATATATATAGTAGTACTCTCTCTGTATATATA [XGTACX_site3754]”, 11.3 ± 0.75.
Under “GTTTTCTAGTGGGGGTGTACATATTTATATTTAATA [XGTACX_site8378]” stands 11.7 ± 0.86; under “ACACATACAACGTGGTGTACAAATAATTATAATCAA [XGTACX_site2287]”, 11.1 ± 0.4.
As for “AAGTACATACATAAAACACACACATATATATATATA [CACACA_site8541]”, the “gcPBM binding intensity (ln)” value is 10.5 ± 0.35.
Under “AATAAAAGTTCACCTGTACACACATATATATATGTA [CACACA_site8500]” stands 11.3 ± 0.76; under “ATATATATATATTTATGTACATATACATAATGTATA [XGTACX_site6387]”, 11.2 ± 0.76.
As for “TACTACACACATTCATGTACTTGATAAATTAATGAT [XGTACX_site6444]”, the “gcPBM binding intensity (ln)” value was 10.9 ± 0.47.
In the case of “TTAAAAGATATTACATGTACATATTCAATATATGTA [XGTACX_site5895]”, the “gcPBM binding intensity (ln)” value came out at 11.1 ± 0.69.
Under “TATATATATATTATATGTACGTATGTATGTATATAT [XGTACX_site6451]” stands 11.3 ± 0.8.
With “CTTTAACCTTTTTATTGTACTTTTAATATTTTAAAA [XGTACX_site4457]”, the “gcPBM binding intensity (ln)” value is 11.4 ± 0.86.
For “TAAACAGTATGCAACGCATGCGTTGTTATATATAAA [TGCATGCA_site232]”, the “gcPBM binding intensity (ln)” value came to 9.88 ± 0.042.
With “AAAAAAAAAATTTACTGTACACATTTGGGATACTCA [XGTACX_site5191]” the figure was 11.7 ± 0.76.
Turning to “TATATAAATATATATGTACACACATATACATGTTGA [CACACA_site9022]”, the “gcPBM binding intensity (ln)” value is 11.3 ± 0.92.
As for “CATAATGTAAATAAGTGTACACATATATAATACATA [XGTACX_site3108]”, the “gcPBM binding intensity (ln)” value stood at 11.6 ± 0.9.
On to “TATATATATATATTGACACACATGTATTTCAATATT [CACACA_site2832]”, for which the “gcPBM binding intensity (ln)” value is 10.1 ± 0.21.
With “ATATAATATATATGGTGTACATTTTTTAGTGCTATT [XGTACX_site1662]” the figure was 11.4 ± 0.76; with “GATTATTATTATAAGGGTACAAATATTTAATAAAAA [XGTACX_site7144]”, 11 ± 0.57.
Under “TTACATGTAAAAGGTACACACATTATGTATACAAAT [CACACA_site1117]” stands 11.4 ± 0.88; under “ATTATGTTAAAAAGGCGTACATGTTATAAGGTCCTA [XGTACX_site344]”, 11.7 ± 1.2; under “TGCTATAATTTATATACACACAAATATATACGCATA [CACACA_site4096]”, 10 ± 0.14.
With “CTTCCTATATTTTACTGTACTTTTTTTTTTTTTTTT [XGTACX_site4016]” the figure was 11.7 ± 0.98; with “TGATAACCTCACAAATGTACGTACGGGGCTAGCATT [XGTACX_site4157]”, 11.4 ± 0.78.
Turning to “ATACATAAATTTTGTACACACAAAAAAAAAAAAGCT [CACACA_site1351]”, the “gcPBM binding intensity (ln)” value stood at 11.2 ± 0.87.
With “TATAAAAAAAAATGTGGTACATATTTCCATTTTCCA [XGTACX_site4571]” the figure was 11.3 ± 0.76; with “TTGTACTACAATCCTTTATTTATTTAAACCTGTATG [CACACA_negctrl_site428]”, 11.6 ± 1.1.
Under “ATAATACAATTTATAACACACACACTATAATACATA [CACACA_site8338]” stands 10.025 ± 0.007; under “CTATCATATTTATGCACACAAAAATAATTAATTCGT [CACACA_site2614]”, 10.2 ± 0.23; under “TGGAATAATCCGCGTACACACATATATATATTAAGA [CACACA_site4253]”, 11.6 ± 0.87.
“ACGTATAATATGTACACACACATATATACAAAAAAA [CACACA_site917]”: the “gcPBM binding intensity (ln)” value was determined as 11.5 ± 1.1.
Under “GGATAAGAAAAGAAGTGTACATATATATATATATAT [XGTACX_site8290]” stands 11.2 ± 0.68.
Under “GTATTATATTTCAACTGTACGTAAAACTATTAAAAT [XGTACX_site3679]” stands 11.7 ± 1.1; under “TTTCCTGGTCAAGGGGTTACGGTTACGTCCTCTTGC [CACACA_negctrl_site856]”, 10.7 ± 0.49; under “TATAAATATATTTATACACACATTAGTGTATACATG [CACACA_site7397]”, 10.2 ± 0.11.
Under “TTTTTTTTCTCACAAAAAATAATTAACAAAAAGGAA [XGTACX_negctrl_site154]” stands 10.2 ± 0.32.
For the sequence “ATCTTTCGAACATGTACACACAGAAAAAAAAAAAAA [CACACA_site5393]”, the “gcPBM binding intensity (ln)” value amounted to 11.3 ± 1.
Under “GAACGTATCATGTGTACACACAAATTGTTTTTTTTT [CACACA_site2020]” stands 11.7 ± 0.91; under “ATATATATATACATACGTACACACAAATATTAAAAT [XGTACX_site4007]”, 11.6 ± 1.2.
Under “ATATATGTATATATGTACATGAATATATAAAGAAAA [CACACA_negctrl_site315]” stands 11.1 ± 0.67; under “ATAATTATCATAGGATGTACATATTTATTTTGTATA [XGTACX_site7797]”, 11.2 ± 0.67; under “ATGTTTTATAAAAGGCGTACACATATGCTTAAGTAA [XGTACX_site6232]”, 11.8 ± 0.94.
Under “AATAAATAAAGAAGTACACACATATATATATATATA [CACACA_site4314]” stands 11.7 ± 1.1.
With “TTTCCTTATTAAAACACACAAATACATTATTTAATC [CACACA_site7080]”, the “gcPBM binding intensity (ln)” value was found to be 9.875 ± 0.035.
With “ATAAGTAATATAATATGTACATATATATATATATAT [XGTACX_site3818]” the figure was 11.2 ± 0.5.
On to “CTTTGGTTATAACACACATGCACACGTAAATAAATA [TGCATGCA_site976]”, for which the “gcPBM binding intensity (ln)” value came out at 10.5 ± 0.25.
Consider “TATTGTTCTTATTTAGTGCATATATAATATAATATA [GTGCAC_site9827]”, for which the “gcPBM binding intensity (ln)” value was 10.3 ± 0.33.
With “ATCAAATAATAGCAAACACACAAAAAATAAAAAAAA [CACACA_site4146]” the figure was 9.96 ± 0.15; with “ATCTCTTAAATTTTACGTACTTATTTTATCTTCTTA [XGTACX_site8877]”, 11.2 ± 0.67; with “AGGTCATACATAAAATGTACATATATATAAATATAT [XGTACX_site7147]”, 10.9 ± 0.54.
With “TAATGTAATACATATTGTACACATACATATATATTT [XGTACX_site7531]” the figure was 11.2 ± 0.71.
With “AAAAAAAAAAAAACTACACACATACAAATATTTATA [CACACA_site5430]” the figure was 9.875 ± 0.035; with “ATTTATATATAATATACACACATATAATCCACATAT [CACACA_site699]”, 10.15 ± 0.035; with “CTTTTTTTTTAAAAATGTACACATTTTTGAAAATAC [XGTACX_site3127]”, 11.4 ± 0.84.
Take “TAACAATAACTTTATACACACATAATATAAATATAT [CACACA_site7635]”: the “gcPBM binding intensity (ln)” value was found to be 9.87 ± 0.014.
With “TAAACATTCTTATATAGTACCCATATTAAAATATAC [XGTACX_site8014]”, the “gcPBM binding intensity (ln)” value is 10.8 ± 0.58.
As to TTCTAAAATTATATAGTGCAATTATATTAATTTTTC, the “gcPBM binding intensity (ln)” value was 9.785 ± 0.078.
Turning to “TTTCGTAAACAAATTTGTACGTACAAATTTATAAAT [XGTACX_site8175]”, the “gcPBM binding intensity (ln)” value is 11.7 ± 1.1.
With “CAATAAAAATTAAAATGTACAAATAAATATAAATAT [XGTACX_site7265]” the figure was 10.8 ± 0.29.
Under “AAAAGAAAAAAAAGTACACACATGTATATTAAGCGT [CACACA_site5402]” stands 11.5 ± 0.83.
With AAAAAAGAACGCATAGTGCATATCTAAAAGATTTTT the figure was 9.85 ± 0.014.
On to “CAAATAAAAATAAGGAGTACAATTAAAAAAGGAAGG [XGTACX_site4366]”, for which the “gcPBM binding intensity (ln)” value came out at 11.6 ± 0.91.
Under “GGAAAATGAAAACAAGGTACACATAAGAACAAACAA [XGTACX_site1221]” stands 11.4 ± 0.87; under “ATTTTATTAATTTGGTGTACTTAATTTATATTTTTC [XGTACX_site4947]”, 11.6 ± 0.92.
Under “AACATATACACGAACACACACACATATAAATAAATA [CACACA_site6380]” stands 10.3 ± 0.37; under “TTTTTTATTAAAAGTAGTACACATGAAAAAAAAAAA [XGTACX_site5524]”, 11.8 ± 1; under “AAATTACTGTAAAAAAGTACAGAAGTTCTTATTTTT [XGTACX_site7416]”, 11.5 ± 0.93.
“AATACAATATAAAGGTGTACATATATATATATATAT [XGTACX_site68]”: the “gcPBM binding intensity (ln)” value came to 11.4 ± 0.9.
Regarding “AAAAAAAAAATGTGCACACGCGTACACCCAAAAAAA [CACACA_site5149]”, the “gcPBM binding intensity (ln)” value amounted to 11.7 ± 0.99.
With “ATATACATAATCTTCTTGCACTTTTTTTTTTTTTTT [GTGCAC_site9410]” the figure was 10.3 ± 0.22; with “TATATGCATAATAACTGTACACAAATTGGGGTTGAT [XGTACX_site459]”, 11.6 ± 0.63; with “TGAAATAAAATTTGTACACACATATATATATATATA [CACACA_site586]”, 11.1 ± 0.81.
With “TAAAATTTTTTATTCACACAAATATAGTTATATATA [CACACA_site5348]” the figure was 9.81 ± 0.16; with “ATAAATATCATATATATACACACGTAATACATAATA [CACACA_site4001]”, 9.935 ± 0.092; with “ATAATTCCAAGAATTTCATATATCTGAATTTTAGGT [GTGCAC_negctrl_site283]”, 9.61 ± 0.2.
As for “ATAATATAACACAAATGTACAAAAAATAAATAAATA [XGTACX_site385]”, the “gcPBM binding intensity (ln)” value came to 10.7 ± 0.4.
As to “GGGAAAGAACCATATACATGCATATTTACCGTTAAA [TGCATGCA_site519]”, the “gcPBM binding intensity (ln)” value worked out at 10 ± 0.28.
Under “ATGTTTGATGCTACACGTACACACCTTGCAAATATT [XGTACX_site1644]” stands 11.6 ± 1; under “TCAGAGTGAAGTTATACACACATGGTTTTTTTTTTT [CACACA_site2116]”, 9.875 ± 0.021; under “TTGTATTATTAAATTATAAAACCTATAATTATGGAT [GTGCAC_negctrl_site340]”, 9.68 ± 0.099.
With “TTATAATATATATGTAGTACTGTTTTTTTCTATTTT [XGTACX_site7749]” the figure was 11 ± 0.63; with “TTTTTATTTTTTAGTAGTACACACTTTTTGAACCTT [XGTACX_site1091]”, 11.6 ± 0.97; with “ATATGTATTAAGTGTACACATATAATGGGTTTTCTT [CACACA_site5328]”, 11.6 ± 0.73.
